GLA spleen mod – inhibits or activates alpha-galactosidase in human spleen homogenate; P06280; human spleen homogenate, 4MU-alpha-Gal fluorescence, 40 min; Potency, µM (series often up to 80 µM), for the others: at the highest dose activity change, negative = inhibition, actives largely listed as inhibitors; 240,000 tested, 0.008% active;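 note: potency is the fitted concentration of half-maximal effect; 0% = enzyme with vehicle and -100% = no enzyme basal signal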
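Spleen homogenate 1 ug + cpd (titration) + 4-MU-alpha-D-galactopyranoside 1 mM; 37C 40 min; 50 mM citrate/phosphate pH 5.0, 0.01% Tween-20; stop pH 10; fluorescence 365/440; AC50 via Hill.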
12-hLO inh – blocks human 12-lipoxygenase activity; AID 1452; 150,000 tested, 0.12% active; purified 12-hLO, xylenol orange hydroperoxide absorbance; Potency, µM (doses to about 57.1 µM), for the others: at the top dose activity change, negative = inhibition, most hits filed as inhibitors; note: potency is the fitted concentration of half-maximal effect; % is set by controls: 0 for no effect and ±100 for the full control effect; nearly all actives have a fitted effect of over 55% in size
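Purified human 12hLO (150 nM final) was preincubated with compounds for 15 min at room temperature in 25 mM Hepes pH 7.0, 0.01% Triton X-100, then reacted with 40 uM arachidonic acid for 30 min. Hydroperoxide was detected with ferrous iron/xylenol orange.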
PNC assembly inh – perinucleolar compartment assembly inhibition. PC3M PTB-GFP, PNC prevalence imaging, 16 h; hits give low values. activity change (PNC), negative = inhibition, % at 10 µM. 140,000 tested, 3.1% active;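 active = readout at or below -70, meaning at least 70% loss of cells showing the perinucleolar compartment, a nuclear body marking cancer cells; inconclusive = readout between -30 and a set limit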;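 note: plate controls were DMSO wells for no effect and camptothecin positive control wells for full effect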
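PC3M cells stably expressing PTB-GFP, 750–1000 cells/well, treated 16 h at 37 °C with compound (23 nl of library stock), in duplicate. After paraformaldehyde fixation and Hoechst stain, imaged at 20x; PNC prevalence scored by image analysis.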
HPGD inh – HPGD (human) dehydrogenase inhibition | P15428 | purified HPGD, NADH fluorescence kinetic, PGE2 substrate | Potency, µM, without a hit: top-dose activity change, negative = inhibition, actives largely listed as inhibitors | 150,000 tested, 4.3% active | AID 894; active = well fitted inhibition curve with a large enough effect, not every such curve was filed as active; inconclusive = small, poorly fitted or top-dose-only effect, or another doubt; inactive = no such curve, though single readings can be large or run the other way; note: potency is the fitted concentration of half-maximal effect; % is set by controls: 0 for no effect and ±100 for the full control effect
Target sequence (P15428 whole entry, looked up): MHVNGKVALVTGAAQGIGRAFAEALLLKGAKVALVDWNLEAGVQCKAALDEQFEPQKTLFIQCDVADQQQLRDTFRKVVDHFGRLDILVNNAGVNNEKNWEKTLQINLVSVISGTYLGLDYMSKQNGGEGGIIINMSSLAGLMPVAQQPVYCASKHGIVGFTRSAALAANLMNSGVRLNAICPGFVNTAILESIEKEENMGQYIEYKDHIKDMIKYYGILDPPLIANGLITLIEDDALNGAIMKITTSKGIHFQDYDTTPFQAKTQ
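20 nM HPGD preincubated 15 min at room temperature with compound in 50 mM Tris-HCl pH 8, 0.01% Tween 20. Started with 1 mM NAD+ and 30 uM prostaglandin E2; NADH fluorescence (360/450 nm) read 5 times over 30-s intervals, last minus first.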
GLA inh pH 4.5 – blocks human alpha-galactosidase A at pH 4.5 | P06280 | purified enzyme, 4-MU-alpha-Gal fluorescence, pH 4.5 | activity change, negative = inhibition, % at 105 µM | 230,000 tested, under 10 active;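 note: 0% = full activity with enzyme and -100% = basal without enzyme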
ALDH1A1 inh – ALDH1A1 (human) enzyme inhibition; P00352; Purified ALDH1A1, NADH fluorescence, propionaldehyde substrate; Potency, µM (doses to about 75.3 µM), for the others: at the highest dose activity, negative = inhibition, actives largely listed as inhibitors; 220,000 tested, 7.3% active; AID 1030; active = well fitted inhibition curve with a large enough effect, not every such curve was filed as active; inconclusive = small, poorly fitted or top-dose-only effect, or another doubt; inactive = no such curve, though single readings can be large or run the other way;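 note: potency is the fitted concentration of half-maximal effect; plate controls were no enzyme wells and a reference inhibitor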
HPGD inh conf – human HPGD enzyme inhibition, confirmation; recombinant HPGD, NADH fluorescence, PGE2 substrate; 90 tested, 90% active; shares compounds with HPGD inh; Potency, µM (titrated, usually from 57.1 µM), for the others: at the highest dose activity change, negative = inhibition, hits mostly inhibitors; calls by dose curve
Active calls of the source: *; ? = inconclusive; / = not tested or not shown; [ ] = dose if it differs, or a comment. Only some compounds are listed: those with a hit (about 10% of all), similar ones and a draw of the others. Unless noted, calls come from the whole dose curve; as a rule, active = well fitted curve in the direction sought with a large enough effect; inconclusive = small, poorly fitted or top-dose-only effect, or another doubt; inactive = no such curve, though single readings can be large; an effect the other way counts as inactive or inconclusive.

SMILES	GLA spleen mod	12-hLO inh	PNC assembly inh	HPGD inh	GLA inh pH 4.5	ALDH1A1 inh	HPGD inh conf
O=C(CSc1ccc(-c2ccc3c(c2)OCO3)nn1)Nc1nccs1	7%	/	/	/	3	16%	/
O=C(c1ccc2c(=O)n(Cc3ccc4c(c3)OCO4)c(=S)[nH]c2c1)N1CCCCC1	0%	0%	?	0.4µM*	-3	2%	?
CN(C)C(=O)c1ccc(-c2nc(NCc3ccccc3)c3ccccc3n2)cc1	-4%	0%	/	?	-12	2%	14µM*
COc1ccc2cc(C(=O)N3CCCCCC3)sc(=O)c2c1OC	-7%	-3%	-2	0.13µM*	8	8.9µM*	0.25µM*
CCc1nnc(NS(=O)(=O)c2ccc(N3C(=O)c4ccccc4C3=O)cc2)s1	0%	/	/	/	3	6%	/
Cc1cccc(-n2cnc3cc(C(=O)N4CCCCC4)ccc32)c1	?	-1%	-26	0.071µM*	-2	4µM*	0.056µM*
COc1ccc(N2CCN(C(=O)c3ccc(CSc4ccccc4)cc3)CC2)cc1	0%	2%	18	-12%	18	0%	-20%
CCCCN(CC)C(=O)c1cccc(Cl)c1	-11%	0%	-7	?	-14	?	/
CCOC(=O)c1sc(NC(=O)CSc2n[nH]c(-c3ccccc3)n2)c(C#N)c1C	0%	-4%	21	1µM*	-11	2.8µM*	1.1µM*
CCCN1CC(CSC)C[C@H]2c3cccc4[nH]cc(c34)C[C@H]21 (stereo partly drawn)	10%	1%	/	-8%	-5	-2%	/
Cc1cc(-c2nnc3n2CCCCC3)c(C)n1-c1ccccc1	-6%	-1%	?	0.16µM*	9	?	0.089µM*
O=C(CCc1ccc(Oc2cc([N+](=O)[O-])cc([N+](=O)[O-])c2)cc1)N1CCCCCC1	4%	-1%	-24	0.89µM*	-8	13µM*	0.4µM*
CCOC(=O)N1CCN(C(=O)Cc2ccc(Cl)cc2)CC1	2%	-6%	?	/	-14	-5%	/
CCC(c1nnnn1Cc1ccco1)N1CCC(C(N)=O)CC1 (stereo not drawn)	1%	-5%	7	-2%	0	?	/
Cc1ccc(C)c(Cn2nnc3c(=O)[nH]c(C(=O)NCC4CCCO4)nc32)c1 (stereo not drawn)	4%	2%	-3	1.3µM*	2	-11%	0.4µM*
CN(C)C(=O)c1ccc(-c2nc(N(C)C)c3ccccc3n2)cc1	2%	2%	/	0.32µM*	1	?	2.5µM*
CC1CCCN(C(=O)c2ccc(COc3ccccc3Br)cc2)C1 (stereo not drawn)	-3%	-18%	31	0.089µM*	7	25µM*	0.13µM*
CN(C)C=O	12%	0%	/	0%	/	15%	/
COCCNC(=O)c1cc2oc3ccccc3c2n1C	0%	6%	4	1.4µM*	4	?	1.6µM*
COC(=O)N1CCc2cc(OC)c(OC)cc2C1Cc1ccc(OC)cc1 (stereo not drawn)	6%[17.5 µM]	/	/	/	/	3%[13.5 µM]	/
COc1ccc(C2=CC(=O)N(Nc3ccccc3)C2=O)cc1	0%	/	/	/	2	-5%	/
COc1ccc(S(=O)(=O)N(C)c2ccc(C(=O)N3CCC(C(N)=O)CC3)cc2)cc1	11%	2%	8	-11%	7	-5%	-25%
CCC1=C2CC[C@H]3C(=O)N(C)C(=O)[C@H]3[C@H]2[C@@]2(C)C(=NCc3ccccc3)OC(=O)N2C1=O	-1%	-4%	/	1%	-10	3%	/
NCC1OC(O[C@@H]2[C@H](O)[C@@H](OC3C(O)C(N)CC(N)C3OC3OC(CO)C(O)C(O)C3N)O[C@@H]2CO)C(N)C(O)C1O (stereo partly drawn)	17%	/	/	-9%	-4	4%	/
CCCOP(=O)(c1ccc(N(C)C)cc1)C(Nc1ccccc1)c1ccc(C)cc1 (stereo not drawn)	-4%	/	/	/	-29	-6%	/
SMILES	GLA spleen mod	12-hLO inh	PNC assembly inh	HPGD inh	GLA inh pH 4.5	ALDH1A1 inh	HPGD inh conf
CNC(=S)N/N=C1\CC(c2ccccc2)Oc2ccccc21 (stereo not drawn)	-14%	/	/	/	-1	4%	/
C=C1C(=O)OC2CC1C(OC(C)=O)CC(C)=CCCC(C)=CCC[C@@]2(C)O (stereo partly drawn)	5%	0%	/	-6%	2	?	/
CCC(C)NS(=O)(=O)c1ccc(NC(=O)c2cccs2)cc1 (stereo not drawn)	-2%	/	/	/	6	10%	/
O=c1[nH]c(SCc2ccccc2Cl)nc2c1CCC2	14%	-5%	-101*	1µM*	-8	-4%	2.2µM*
O=c1c2ccccc2sn1-c1cc(S(=O)(=O)N2CCOCC2)ccc1N1CCCC1	-4%	0.5µM*	-108*	0.22µM*	6	0.022µM*	2.5µM*
COc1cc2c(cc1OC)C1=NC(=O)CN1C(SCc1ccccc1)=N2	-2%	-11%	-28	?	10	?	/
Cc1ccc(-c2n[nH]c(=S)n2/N=C/c2c(C)nn(-c3ccccc3)c2C)cc1	3%	0%	-19	1.1µM*	-7	9%	0.5µM*
O=C(O)Cc1cc2ccccc2nc1C(=O)O	9%	3%	/	-10%	-2	?	/
COCCNC(=O)c1nc2c(nnn2Cc2cc(C)ccc2C)c(=O)[nH]1	0%	2%	?	0.2µM*	0	?	0.71µM*

High-throughput results deposited in PubChem BioAssay by National Center for Advancing Translational Sciences (NCATS).
